Assay results published in PubChem BioAssay AID894 (National Center for Advancing Translational Sciences (NCATS), 2007).
The whole screen tested about 150,000 compounds, of which about 6,500 (4.3%) were called active. Not shown: some 12% with an inconclusive outcome. Calls come from the whole dose curve; as a rule, active = well fitted inhibition curve with a large enough effect (not every such curve was filed as active); inconclusive = small, poorly fitted or top-dose-only effect, or another doubt; inactive = no such curve, though single readings can be large or run the other way. The sample as a whole holds a higher share of actives than the screen did.

The compounds below were run against 15-hydroxyprostaglandin dehydrogenase [NAD(+)] (Homo sapiens) (UniProt P15428) (assay: qHTS Assay for Inhibitors of HPGD (15-Hydroxyprostaglandin Dehydrogenase)). Details: purified HPGD, NADH fluorescence kinetic, PGE2 substrate; activity change, negative = inhibition: active compounds read low.
Sequence of 15-hydroxyprostaglandin dehydrogenase [NAD(+)] (Homo sapiens) (P15428 whole entry, looked up): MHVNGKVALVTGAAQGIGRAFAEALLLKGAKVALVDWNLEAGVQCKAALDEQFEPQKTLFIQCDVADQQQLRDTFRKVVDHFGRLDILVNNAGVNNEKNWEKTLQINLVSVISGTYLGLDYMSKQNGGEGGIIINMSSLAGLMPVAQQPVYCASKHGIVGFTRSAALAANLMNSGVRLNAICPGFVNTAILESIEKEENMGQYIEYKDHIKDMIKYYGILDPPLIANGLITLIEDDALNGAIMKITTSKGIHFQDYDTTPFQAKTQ
In short: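 NADH formation kinetics: reaction with 30 uM PGE2 and 1 mM NAD+ (final), 20 nM enzyme, Tris-HCl pH 8 with Tween 20, after 15 min compound preincubation at room temperature. Fluorescence change, last versus first of five reads.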
% is set by controls: 0 for no effect and ±100 for the full control effect; potency is the fitted concentration of half-maximal effect.

| SMILES | activity change, negative = inhibition | Potency |
| --- | --- | --- |
| OCCNCCOc1ccc(Cl)c(Cl)c1 | -9% (inactive) | – |
| FC(F)(F)c1cc(-c2ccco2)nc(N2CCOCC2)n1 | -8.04% (inactive) | – |
| CC(=O)c1c(C)[nH]c(C(=O)OCC(=O)Nc2cc(S(=O)(=O)N3CCCCC3)ccc2C)c1C | -12.5% (inactive) | – |
| Cc1cc(=O)n2nc(N3CCCC(C(=O)NCCC4=CCCCC4)C3)sc2n1 (centres undefined) | -11.9% (inactive) | – |
| Cc1cc(C)nc(SC2CCCCC2NS(=O)(=O)c2ccc(Cl)cc2)n1 (centres undefined) | -1.86% (inactive) | – |
| CCOC(=O)C1CCN(c2ccc(C(=O)O)cc2[N+](=O)[O-])CC1 | -3.84% (inactive) | – |
| COc1ccccc1N1CCN(C(=O)C(=O)N/N=C/c2ccccc2F)CC1 | -6.15% (inactive) | – |
| CC(C)CNC(=O)COC(=O)c1ccccc1OCC(=O)Nc1ccc(Br)cc1 | -5.33% (inactive) | – |
| O=C(Cc1ccc(-n2c(=O)c3sccc3n(Cc3ccc(F)cc3)c2=O)cc1)NCc1ccco1 | -7.92% (inactive) | – |
| COc1cc(C(=S)N2CCOCC2)cc(OC)c1OC(=O)c1cc([N+](=O)[O-])cc([N+](=O)[O-])c1 | -12% (inactive) | – |
| COc1ccc(Br)cc1CN(C)CC(=O)Nc1cc(Cl)cc(Cl)c1 | -12.1% (inactive) | – |
| CN(C)S(=O)(=O)c1cccc(C(=O)Nc2cccnc2)c1 | -13.1% (inactive) | – |
| CCc1c(C)nc(N2CCN(Cc3ccccc3)CC2)[nH]c1=O | -6.13% (inactive) | – |
| CC(CCc1ccccc1)NC(=O)c1ccc(Br)o1 (centres undefined) | – | 15.8 µM (active) |
| COc1ccc(Cl)cc1-n1c(C)cc(C(=O)OCC(=O)N2CC(=O)Nc3ccccc32)c1C | -10% (inactive) | – |
| Nc1nc(SCCOc2ccccc2)n[nH]1 | -1.6% (inactive) | – |
| O=C(c1ccc2c(c1)OCO2)N1CCN(C(=O)c2ccco2)CC1 | -11.7% (inactive) | – |
| O=C(NNc1ccccn1)c1ccc(Cl)nc1 | -23% (inactive) | – |
| Cc1ccc(NC(=S)NCc2ccccc2Cl)c(C)c1 | -27.2% (inactive) | – |
| COc1ccc2c(Cl)c(C(=O)NCc3ccco3)sc2c1 | – | 14.1 µM (active) |
| COc1cccc(CC(=O)N2CCc3nc(COc4ccccc4)c4c(c3C2)CO[C@@H](C)C4)c1 | -2.54% (inactive) | – |
| CCOC(=O)c1nnn(-c2nonc2-n2cccc2)c1CN1CCOCC1 | -13.3% (inactive) | – |
| O=C(CSc1nnc2ccccn12)c1ccccc1 | 78.8% (inactive) | – |
| CCOc1ccc(S(=O)(=O)N(CC(=O)NCC(F)(F)F)Cc2ccco2)cc1 | -11.9% (inactive) | – |
| COc1cc(/C=C2/C(=O)ON=C2C)ccc1OCc1ccccc1F | – | 1.58 µM (active) |
| Cc1ccc(Cn2nnc3c(=O)n(CC(=O)N4CCCCC4)cnc32)cc1 | -22% (inactive) | – |
| Cc1cc(C(=O)NNC(=S)Nc2ccccc2C)cs1 | -17.5% (inactive) | – |
| Cc1ccc(-n2c(N)c(C(=O)N3CCOCC3)sc2=S)c(C)c1 | – | 7.94 µM (active) |
| CCOc1c(Br)cc(/C=C2\C(=O)N(CCC#N)N=C2C)cc1OC | – | 5.01 µM (active) |
